According to PubChem BioAssay (NCATS):
Records with an inconclusive call do not appear. Active and inactive are the calls of the source. Calls follow the shape of the dose curve; as a rule, active = well fitted cell-killing curve with a large enough effect; inconclusive = small, poorly fitted or top-dose-only effect, or effect the other way; inactive = no such curve, though single readings can be large or run the other way.

Assay: Quantitative High-Throughput drug screen in 47 multiple myeloma cell lines against the NCATS MIPE library collection: KMS11_JCRBsus cell viability assay (AID 1919873); also: nearly all actives have a fitted effect of over 50% in size
Conditions: KMS11 myeloma viability, CellTiter-Glo ATP luminescence, 48 h; series mostly up to 45.8 µM
From the text: PI: Beverly A. Mock Ph.D.
Laboratory of Cancer Biology and Genetics,
Center for Cancer Research, National Cancer Institute,
National Institute of Health, Bethesda, Maryland
Drug resistance and disease progression are common in multiple myeloma (MM) patients, underscoring the need for new therapeutic combinations. […] We hypothesized that effective combinations would reduce MYC expression and enhance p16 activity. […] These preclinical data identify potentially useful drug combinations for evaluation in drug-resistant MM and reveal potential mechanisms of combined drug sensitivity.
Described herein is the primary MIPE qHTS used to cherrypick compounds. Validated compounds were then further tested for potential synergistic activiy.
[1] Peat TJ, Gaikwad SM, Dubois W, Gyabaah-Kessie N, Zhang S, Gorjifard S, Phyo Z, Andres M, Hughitt VK, Simpson RM, Miller MA, Girvin AT, Taylor A, Williams D, D'Antonio N, Zhang Y, Rajagopalan A, Flietner E, Wilson K, Zhang X, Shinn P, Klumpp-Thomas C, McKnight C, Itkin Z, Chen L, Kazandijian D, Zhang J, Michalowski AM, Simmons JK, Keats J, Thomas CJ, Mock BA. Drug combinations identified by high-throughput screening promote cell cycle transition and upregulate Smad pathways in myeloma. Cancer Lett. 2023 Aug 1;568:216284. doi: 10.1016/j.canlet.2023.216284. Epub 2023 Jun 24. PMID: 37356470; PMCID: PMC10408729.
SEQUENCE No. (e.g., 1, 2, 3, etc.); […] (e.g., Cells, Incubation, Reagent, etc.); VALUE and DESCRIPTION.
1; Cells; 5 uL; white, solid bottom 1536-well Greiner assay plate.
2; Compounds; 23 nL; Kalypsis pin tool (Wako USA) equipped with a 1536-well pin head to transfer to the assay plates.
3; Incubation; 48 hours; 37C incubation.
4; Reagent;5uL; CellTiter Glo (Promega).
5; Detector; 425V; Luminescence; Viewlux PerkinElmer.
NOTES (numbers refer to Sequence numbers above)
1. The cell-based screening methods employed in this study were like those previously published. Briefly, the corresponding myeloma cell lines were screened in 1,536-well plates with 500 cells, 5-uL per well for inhibition of cell viability (assessed by measuring ATP levels with CellTiterGlo).
2. NCATS MIPE 4.0 library of approved and investigational drugs were added using the Kalypsis pin tool. Wells treated with DMSO only for 100% viability and media only for 0% viability were used as controls.
3. The assay plates were covered and incubated for 48 hours in a 37C, 5% CO2 incubator with controlled humidity.
4. After 48 hours, CellTilter-GloTM luminescent substrate mix (Promega) reagent was added to the assay plate and plates we incubated for 5 min at room temperature.
5. Signal was measured as median relative luminescence units on a ViewLux (PerkinElmer) multiplate reader.
[1] Heske CM, Davis MI, Baumgart JT, Wilson K, Gormally MV, Chen L, Zhang X, Ceribelli M, Duveau DY, Guha R, Ferrer M, Arnaldez FI, Ji J, Tran HL, Zhang Y, Mendoza A, Helman LJ, Thomas CJ. Matrix Screen Identifies Synergistic Combination of PARP Inhibitors and Nicotinamide Phosphoribosyltransferase (NAMPT) Inhibitors in Ewing Sarcoma. Clin Cancer Res. 2017 Dec 1;23(23):7301-7311. doi: 10.1158/1078-0432.CCR-17-1121. Epub 2017 Sep 12. PMID: 28899971; PMCID: PMC6636827.
Potency is read from the fitted curve at half-maximal effect.

SMILES	Potency
CON(C)C(=O)N1N=C(c2cc(F)ccc2F)S[C@]1(CCCN)c1ccccc1	inactive
O=C1CCCC(=O)C1C(=O)c1ccc(C(F)(F)F)cc1[N+](=O)[O-]	inactive
CC1(C)C(N(O)C(=O)Nc2ccc(Cl)cc2)N(c2ccc(Cl)cc2)C(=O)N1CC(=O)NN=CC=Cc1ccc([N+](=O)[O-])o1 (stereo not given)	6.62 µM (active)
CO[C@H]1O[C@@H]2O[C@@]3(C)CC[C@@H]4[C@@H](C)CC[C@@H]([C@H]1C)[C@@]24OO3	inactive
CCN(CC)CCCCNc1nc2cc(Cl)c(Cl)cc2nc1-c1ccc(-c2cccs2)s1	8.33 µM (active)
COc1nc(C)cnc1NS(=O)(=O)c1cccnc1-c1ccc(-c2nnco2)cc1	inactive
CO[C@H]1/C=C\O[C@@]2(C)Oc3c(C)c(O)c4c(O)c(c5c(nc6cc(C)ccn65)c4c3C2=O)NC(=O)C(C)=CC=C[C@H](C)[C@H](O)[C@@H](C)[C@@H](O)[C@@H](C)[C@H](OC(C)=O)[C@H]1C	inactive
CCCCCCOC(=O)N=C(N)c1ccc(NCc2nc3cc(C(=O)N(CCC(=O)OCC)c4ccccn4)ccc3n2C)cc1	18.7 µM (active)
Cc1cccc(Nc2nc(N[C@@H]3CCCC[C@H]3N)ncc2C(N)=O)c1	26.4 µM (active)
NCC1CCC(C(=O)O)CC1 (stereo not given)	inactive
FC(F)(F)c1ccc(C=Cc2nc(COc3ccc(CCCCn4ccnn4)cc3)co2)cc1	0.0235 µM (active)
O=C(c1ccc(C=Cc2n[nH]c3ccccc23)cc1)N1CCNCC1	1.05 µM (active)
CN[C@@H]1[C@@H](O)[C@@H](O[C@@H]2[C@@H](O)[C@H](O[C@H]3O[C@H](CN)[C@@H](O)[C@H](O)[C@@H]3O)[C@@H](N)C[C@@H]2NC(=O)[C@@H](O)CN)OC[C@]1(C)O	7.43 µM (active)
CC(C)CN(C[C@@H](O)[C@H](Cc1ccccc1)NC(=O)O[C@H]1CO[C@H]2OCC[C@H]21)S(=O)(=O)c1ccc(N)cc1	9.35 µM (active)
CNC1CCC(N(Cc2cccc(-c3ccncc3)c2)C(=O)c2sc3ccccc3c2Cl)CC1 (stereo not given)	8.33 µM (active)
COc1cc(CNC(=O)CCCCC=CC(C)C)ccc1O	inactive
CC1=C(C(=O)Nc2cc3cn[nH]c3cc2F)C(c2ccc(C(F)(F)F)cc2)CC(=O)N1 (stereo not given)	inactive
CCCCCCCCCCCCCCCC(=O)O[C@H]1[C@@H](O)[C@@H](O)[C@@H]([C@H](NC(=O)[C@@H]2C[C@@H](CCC)CN2C)[C@H](C)Cl)O[C@@H]1SC	inactive
COc1cccc(OC)c1-c1cc(C(=O)NC2(C(=O)O)C3CC4CC(C3)CC2C4)nn1-c1ccnc2cc(Cl)ccc12 (stereo not given)	inactive
CO[C@@H]1C(N(C)C(=O)c2ccccc2)C[C@H]2O[C@]1(C)n1c3ccccc3c3c4c(c5c6ccccc6n2c5c31)C(=O)NC4=O (stereo not given in full)	2.35 µM (active)

SMILES	Potency
CC(C)C[C@H](NC(=O)c1cc2ccccc2s1)C(=O)N1CCN(C(=O)[C@H](CO)NS(=O)(=O)c2ccc(Cl)cc2Cl)CC1	20.9 µM (active)
O=C(O)CCC=CCC[C@@H]1[C@H](N2CCCCC2)[C@@H](O)C[C@@H]1OCc1ccc(-c2ccccc2)cc1	inactive
COc1cc2c(cc1OC)[C@@H]1Cc3ccc(OC)c(OC)c3CN1CC2	7.43 µM (active)
COC1CCC(C(=O)c2ccc3nc4c(cc3c2)CCCO4)CC1 (stereo not given)	20.9 µM (active)
Cc1cccc2c1CC[C@H](CN1CCC(c3c(Cl)cccc3Cl)CC1)C[C@@H]2O	14.8 µM (active)
CC(C)C[C@@H](C(=O)N[C@H](C(=O)OC1CCCC1)c1ccccc1)[C@H](O)C(=O)NO	18.7 µM (active)
N#CC(=C1Nc2ccccc2S1)c1ccnc(OCc2ccc(CN3CCOCC3)cc2)n1	1.05 µM (active)
CCN1CCN(c2ccc(Nc3cc(N(C)C(=O)Nc4c(Cl)c(OC)cc(OC)c4Cl)ncn3)cc2)CC1	inactive
COC(=O)Nc1ccc(-c2nc(N3CCOCC3)c3cnn(C4CCN(C(=O)OC)CC4)c3n2)cc1	0.166 µM (active)
Cc1cc2nc3c(=O)[nH]c(=O)nc-3n(CC(O)C(O)C(O)CO)c2cc1C (stereo not given)	inactive
CC(C)c1c(C(=O)Nc2ccccc2)c(-c2ccccc2)c(-c2ccc(F)cc2)n1CC[C@H](O)C[C@@H](O)CC(=O)O	10.5 µM (active)
O=C(c1ccc(F)c(F)c1Nc1ccc(I)cc1F)N1CC(O)([C@H]2CCCCN2)C1	18.7 µM (active)
CCOC(=O)N1CCN([N+]([O-])=NOc2cc(ON=[N+]([O-])N3CCN(C(=O)OCC)CC3)c([N+](=O)[O-])cc2[N+](=O)[O-])CC1	5.9 µM (active)
C[C@H]1[C@H](O)O[C@@H]2O[C@@]3(C)CC[C@@H]4[C@H](C)CC[C@@H]1[C@@]24OO3	1.66 µM (active)
C[C@@H]1CC=CC=CC=CC=C[C@@H](O[C@@H]2O[C@H](C)[C@@H](O)[C@H](N)[C@H]2O)C[C@@H]2O[C@](O)(C[C@@H](O)C[C@@H]3O[C@@H]3C=CC(=O)O1)C[C@H](O)[C@@H]2C(=O)O	16.6 µM (active)
Cc1cc2c(cc1C1(c3ccc(C(=O)O)cn3)CC1)C(C)(C)CCC2(C)C	inactive
CC(NCCc1ccc(O)cc1)C(O)c1ccc(O)cc1 (stereo not given)	inactive
Cc1ccc(S(=O)(=O)OCC(=O)Nc2ccc(C(=O)O)c(O)c2)cc1	inactive
Cc1nc(C(=O)NCC(=O)O)c(O)c2ccc(Oc3ccccc3)cc12	inactive
NC[C@H]1O[C@H](O[C@@H]2[C@@H](O)[C@@H](O[C@H]3O[C@H](CO)[C@@H](O)[C@H](N)[C@@H]3O)[C@H](N)C[C@@H]2N)[C@H](O)[C@@H](O)[C@H]1O	inactive
